# TRPV1 agonist – human TRPV1 agonism. Q8NER1. TRPV1-expressing cells, Fluo-8 calcium influx, agonist mode. activation, % at 8.33 µM. 320,000 tested, 0.19% active. AID 540275; in the data active = activation above about 80%; note: 0% is about no effect
#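 Fluo-8 calcium influx in TRPV1-expressing cells, kinetic read (ex 480/em 520 nm). Compound added and read 3 min for agonist activity, followed by capsaicin at EC20 final and 2 min further read for enhancement.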
# TRPV1 potentiator – potentiators of human vanilloid receptor 1 (TRPV1); Q8NER1; TRPV1-expressing cells, Fluo-8 calcium influx, capsaicin EC20 potentiation; potentiation, % at 8.33 µM; 320,000 tested, 0.02% active; AID 540277; in the data active = potentiation above about 80%; note: 0% is about no effect
#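 Fluo-8 calcium influx in TRPV1-expressing cells, kinetic read (ex 480/em 520 nm). Compound added and read 3 min for agonist activity, followed by capsaicin at EC20 final and 2 min further read for enhancement.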
# TRPML1 ag – activates the human TRPML1 channel; TRPML1-expressing cells, Ca2+ dye fluorescence, FDSS; activation, % (concentration not given with the values); 410,000 tested, 0.12% active; AID 624414; in the data active = activation above about 50%; note: 0% is about no effect
#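 Tet-induced TRPML1-DL cells, 1,500 per well, cultured overnight, were loaded with a no-wash Ca2+ dye for 45–90 min. Calcium fluorescence was recorded on the FDSS for 110 s after compound addition, before the EC80 agonist (4 uM 54-4) was added.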
# USP1-UAF1 inh – inhibitors of human USP1/UAF1 deubiquitinase | Potency, µM (titrated, usually from 57.1 µM), inactives show at the top dose activity change, negative = inhibition, most hits filed as inhibitors | AID 743255 | recombinant USP1/UAF1, Ub-Rhodamine cleavage fluorescence | 390,000 tested, 0.23% active | O94782; active = well fitted inhibition curve with a large enough effect; note: potency is the fitted concentration of half-maximal effect; % is set by controls: 0 for no effect and ±100 for the full control effect; nearly all actives have a fitted effect of over 60% in size
#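 1 nM enzyme complex + cpd, 15 min RT; start with Ub-Rho 150nM final; kinetic fluorescence ex 480/em 540, 6 reads q60 s. Buffer 50mM HEPES pH 7.8, 0.5mM EDTA, 0.1 mg/ml BSA, 1mM TCEP, 0.01% Tween-20.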
# TRPML1 blocker – human mucolipin-1 channel inhibition; 390,000 tested, 0.02% active; Q9GZU1; TRPML1-inducible cells, Ca2+ dye fluorescence, FDSS; stronger effect = lower value; inhibition of EC80 agonist-evoked calcium signal; activity change, negative = inhibition, % (test concentration not listed); in the data active = activity change below about -50%;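 note: stimulus is agonist 54-4 at its EC80 concentration; % is set by controls: 0 for no effect and ±100 for the full control effect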
#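 Calcium fluorescence in TRPML1-DL cells induced overnight with Tet: a 110 s read after compound pin addition, then a 110 s antagonist read after challenge with 54-4 at 4 uM final (EC80).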
# Active calls of the source: *; . = not tested or not shown. Only some compounds are listed: those with a hit (about 0.4% of all), similar ones and a draw of the others.
SMILES,TRPV1 agonist,TRPV1 potentiator,TRPML1 ag,USP1-UAF1 inh,TRPML1 blocker
CC[C@H](C)/C=C(C)/C=C/C1=CC2=C(Cl)C(=O)[C@@](C)(OC(C)=O)C(=O)C2=CO1,.,.,2,32µM*,-6
C#C[C@]1(O)CC[C@H]2[C@@H]3CCC4=Cc5nc6nc7ccccc7n6cc5C[C@]4(C)[C@H]3CC[C@@]21C,-1,-2,4,-21%,37
c1ccc2c(c1)CNc1ccccc1O2,0,-2,2,2%,2
CN1CC[C@@]2(C)c3cc(O)ccc3N(C)[C@@H]12,.,.,0,28µM*,-8
CC(C)C[C@H]1C(=O)N2CCC[C@H]2[C@]2(O)O[C@](NC(=O)[C@@H]3C=C4c5cccc6[nH]cc(c56)C[C@H]4N(C)C3)(C(C)C)C(=O)N12,0,17,2,18µM*,1
